Common to all, as to experiment: DAPPL (digital affinity profiling via proximity ligation, sequencing); 10 mM Tris-HCl pH 7.5, 50 mM NaCl, 1 mM DTT, 4% glycerol, room temperature, 30 min; GST-TFs on glutathione beads, 16-mer random dsDNA library, 0.1% formaldehyde crosslink after washing; high values mean tight binding
Assay [1] deals with T1, FEV (Homo sapiens, UniProt Q99581 1-238).
T1 sequence: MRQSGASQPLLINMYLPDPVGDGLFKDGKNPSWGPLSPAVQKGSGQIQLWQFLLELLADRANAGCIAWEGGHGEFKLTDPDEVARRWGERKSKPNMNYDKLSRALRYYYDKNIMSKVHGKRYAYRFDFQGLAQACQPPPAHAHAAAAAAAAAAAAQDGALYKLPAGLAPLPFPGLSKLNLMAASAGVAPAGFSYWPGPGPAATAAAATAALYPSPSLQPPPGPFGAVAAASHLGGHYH
The settings on record: protein: recombinant; tags: N-terminal GST; dsDNA, one strand shown. The procedure, abridged: (§1)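 Each value of binding signal is a hexamer's read frequency for a factor divided by the same hexamer's frequency in the tag-only sample. Barcoded, bead-captured GST fusions of human transcription factors made in yeast were pooled with that sample and incubated with 200 nmole of a random double-stranded 16-mer DNA library in Tris/NaCl/DTT/glycerol buffer at room temperature for 30 min. Washing, 0.1% formaldehyde crosslinking, proximity ligation, PCR and Illumina NextSeq500 sequencing followed.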

Assay [2] has as its target ETV5 (Homo sapiens, UniProt P41161 1-510). The settings on record: protein: recombinant; tags: N-terminal GST; dsDNA, one strand shown. The procedure, abridged:
as §1

Assay [3] has as its target HSF1 (Homo sapiens, UniProt Q00613 1-529). As to conditions: protein: recombinant; tags: N-terminal GST; chain copies: 3; dsDNA, one strand shown. The procedure, abridged: as §1
Assay [4] has as its target T2, SPIC (Homo sapiens, UniProt Q8N5J4 1-248).
T2 sequence: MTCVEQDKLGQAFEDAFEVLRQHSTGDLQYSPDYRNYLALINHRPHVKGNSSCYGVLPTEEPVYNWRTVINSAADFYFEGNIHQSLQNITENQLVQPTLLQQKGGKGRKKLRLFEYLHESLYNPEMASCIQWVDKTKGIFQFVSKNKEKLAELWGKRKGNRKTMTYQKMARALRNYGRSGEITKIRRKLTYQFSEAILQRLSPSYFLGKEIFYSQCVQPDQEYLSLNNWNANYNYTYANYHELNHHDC
The settings on record: protein: recombinant; tags: N-terminal GST; dsDNA, one strand shown. Put shortly:
as §1

In assay [5] the target is ELF4 (Homo sapiens, UniProt Q99607 1-663). The settings on record: protein: recombinant; tags: N-terminal GST; dsDNA, one strand shown. The procedure, abridged: as §1
For assay [6], the target named is T3, ELK4 (Homo sapiens, UniProt P28324-2 1-405).
T3 sequence: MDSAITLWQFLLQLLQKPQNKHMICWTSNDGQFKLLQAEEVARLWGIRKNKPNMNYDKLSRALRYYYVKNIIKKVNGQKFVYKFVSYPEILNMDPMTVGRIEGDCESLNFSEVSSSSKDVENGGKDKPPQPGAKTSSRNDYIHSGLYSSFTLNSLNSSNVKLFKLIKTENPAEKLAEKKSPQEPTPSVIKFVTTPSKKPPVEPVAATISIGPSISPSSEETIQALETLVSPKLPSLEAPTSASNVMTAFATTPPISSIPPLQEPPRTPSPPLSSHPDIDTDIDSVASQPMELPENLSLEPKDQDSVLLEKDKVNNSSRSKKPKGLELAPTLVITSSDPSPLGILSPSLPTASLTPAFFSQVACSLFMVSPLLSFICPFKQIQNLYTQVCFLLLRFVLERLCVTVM
As to conditions: protein: recombinant; tags: N-terminal GST; dsDNA, one strand shown. Put shortly: as §1

Assay [7] concerns the target T4, ETV2 (Homo sapiens, UniProt O00321 1-342).
T4 sequence: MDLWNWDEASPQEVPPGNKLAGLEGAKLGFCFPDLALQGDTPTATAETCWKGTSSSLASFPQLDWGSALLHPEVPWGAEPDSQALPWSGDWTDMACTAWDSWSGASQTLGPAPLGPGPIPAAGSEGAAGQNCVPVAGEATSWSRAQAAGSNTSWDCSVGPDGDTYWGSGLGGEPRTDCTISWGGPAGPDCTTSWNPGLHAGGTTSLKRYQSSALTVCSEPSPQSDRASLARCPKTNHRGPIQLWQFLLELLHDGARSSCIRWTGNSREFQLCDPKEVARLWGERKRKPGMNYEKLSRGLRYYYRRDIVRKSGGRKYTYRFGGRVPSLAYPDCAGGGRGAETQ
The settings on record: protein: recombinant; tags: N-terminal GST; dsDNA, one strand shown. The procedure, abridged:
as §1

For assay [8], the target named is T5, ELF3 (Homo sapiens, UniProt P78545 1-371).
T5 sequence: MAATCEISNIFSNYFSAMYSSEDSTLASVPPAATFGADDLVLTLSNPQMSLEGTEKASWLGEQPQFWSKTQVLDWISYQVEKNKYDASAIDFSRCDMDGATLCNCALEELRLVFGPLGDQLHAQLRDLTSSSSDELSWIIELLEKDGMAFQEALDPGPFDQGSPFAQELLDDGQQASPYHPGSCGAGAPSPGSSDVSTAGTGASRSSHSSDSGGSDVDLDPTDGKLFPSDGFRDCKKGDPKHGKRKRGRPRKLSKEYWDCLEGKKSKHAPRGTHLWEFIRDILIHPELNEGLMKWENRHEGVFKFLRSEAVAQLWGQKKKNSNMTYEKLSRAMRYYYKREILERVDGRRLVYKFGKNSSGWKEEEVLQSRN
As to conditions: protein: recombinant; tags: N-terminal GST; dsDNA, one strand shown. Put shortly: as §1

Assay [9] deals with CRX (Homo sapiens, UniProt O43186 1-299). As to conditions: protein: recombinant; tags: N-terminal GST; dsDNA, one strand shown. Put shortly:
as §1

Assay [10] has as its target ETV1 (Homo sapiens, UniProt P50549 1-477). The settings on record: protein: recombinant; tags: N-terminal GST; dsDNA, one strand shown. Put shortly: as §1
Assay [11] concerns the target T6, ERF (Homo sapiens, UniProt P50548 1-548).
T6 sequence: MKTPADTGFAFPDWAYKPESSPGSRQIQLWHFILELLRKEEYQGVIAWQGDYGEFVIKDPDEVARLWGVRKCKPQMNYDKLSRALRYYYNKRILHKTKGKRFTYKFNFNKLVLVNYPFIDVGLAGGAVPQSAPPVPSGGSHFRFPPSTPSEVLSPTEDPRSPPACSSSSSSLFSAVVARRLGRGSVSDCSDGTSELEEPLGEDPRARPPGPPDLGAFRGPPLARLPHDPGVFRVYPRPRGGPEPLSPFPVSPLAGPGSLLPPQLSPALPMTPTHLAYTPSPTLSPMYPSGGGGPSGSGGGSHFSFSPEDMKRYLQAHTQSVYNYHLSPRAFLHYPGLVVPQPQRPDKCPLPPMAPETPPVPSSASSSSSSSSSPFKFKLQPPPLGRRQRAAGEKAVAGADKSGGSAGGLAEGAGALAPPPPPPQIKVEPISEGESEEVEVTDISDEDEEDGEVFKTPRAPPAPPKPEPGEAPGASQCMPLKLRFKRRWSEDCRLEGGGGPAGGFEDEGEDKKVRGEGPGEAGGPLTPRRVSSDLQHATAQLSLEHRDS
The settings on record: protein: recombinant; tags: N-terminal GST; dsDNA, one strand shown. Put shortly: as §1

Assay [12] addresses T7, ETV3L (Homo sapiens, UniProt Q6ZN32 1-361).
T7 sequence: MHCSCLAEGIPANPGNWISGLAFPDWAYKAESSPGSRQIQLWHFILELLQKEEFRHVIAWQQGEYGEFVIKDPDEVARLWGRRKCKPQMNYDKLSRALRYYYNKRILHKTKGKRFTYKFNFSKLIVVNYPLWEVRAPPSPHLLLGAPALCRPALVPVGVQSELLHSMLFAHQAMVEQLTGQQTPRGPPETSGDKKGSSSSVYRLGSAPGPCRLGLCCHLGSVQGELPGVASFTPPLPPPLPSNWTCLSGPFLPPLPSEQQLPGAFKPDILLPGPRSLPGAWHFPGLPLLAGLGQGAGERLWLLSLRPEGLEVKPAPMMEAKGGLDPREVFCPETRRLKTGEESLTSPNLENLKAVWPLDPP
The settings on record: protein: recombinant; tags: N-terminal GST; dsDNA, one strand shown. Put shortly: as §1

Assay [13] concerns the target T8, ETS2 (Homo sapiens, UniProt P15036 1-469).
T8 sequence: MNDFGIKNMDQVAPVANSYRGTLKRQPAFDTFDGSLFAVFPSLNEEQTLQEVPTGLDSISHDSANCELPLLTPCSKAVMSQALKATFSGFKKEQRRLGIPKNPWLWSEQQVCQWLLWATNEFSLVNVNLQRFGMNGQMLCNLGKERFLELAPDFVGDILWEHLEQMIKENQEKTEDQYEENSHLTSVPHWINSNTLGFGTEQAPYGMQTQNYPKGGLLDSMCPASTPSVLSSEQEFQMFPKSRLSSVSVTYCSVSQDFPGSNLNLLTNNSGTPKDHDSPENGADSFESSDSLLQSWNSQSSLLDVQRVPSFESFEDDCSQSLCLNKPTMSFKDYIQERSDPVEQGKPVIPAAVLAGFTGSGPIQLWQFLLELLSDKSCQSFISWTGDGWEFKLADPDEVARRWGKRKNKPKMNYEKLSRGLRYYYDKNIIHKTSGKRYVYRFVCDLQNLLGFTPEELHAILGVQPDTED
As to conditions: protein: recombinant; tags: N-terminal GST; dsDNA, one strand shown. Put shortly:
as §1

The target in assay [14] is T9, SPDEF (Homo sapiens, UniProt O95238 1-335).
T9 sequence: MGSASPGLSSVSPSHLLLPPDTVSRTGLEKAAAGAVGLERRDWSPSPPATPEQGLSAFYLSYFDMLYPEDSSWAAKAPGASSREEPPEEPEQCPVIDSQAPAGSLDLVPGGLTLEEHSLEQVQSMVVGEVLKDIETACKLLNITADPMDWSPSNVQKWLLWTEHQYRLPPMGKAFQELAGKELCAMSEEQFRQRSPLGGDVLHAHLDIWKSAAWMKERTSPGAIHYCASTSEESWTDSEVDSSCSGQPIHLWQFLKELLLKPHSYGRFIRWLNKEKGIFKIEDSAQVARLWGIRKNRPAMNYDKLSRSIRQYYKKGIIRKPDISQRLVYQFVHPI
The settings on record: protein: recombinant; tags: N-terminal GST; dsDNA, one strand shown. Put shortly: as §1

In assay [15] the target is T10, ETV7 (Homo sapiens, UniProt Q9Y603 1-341).
T10 sequence: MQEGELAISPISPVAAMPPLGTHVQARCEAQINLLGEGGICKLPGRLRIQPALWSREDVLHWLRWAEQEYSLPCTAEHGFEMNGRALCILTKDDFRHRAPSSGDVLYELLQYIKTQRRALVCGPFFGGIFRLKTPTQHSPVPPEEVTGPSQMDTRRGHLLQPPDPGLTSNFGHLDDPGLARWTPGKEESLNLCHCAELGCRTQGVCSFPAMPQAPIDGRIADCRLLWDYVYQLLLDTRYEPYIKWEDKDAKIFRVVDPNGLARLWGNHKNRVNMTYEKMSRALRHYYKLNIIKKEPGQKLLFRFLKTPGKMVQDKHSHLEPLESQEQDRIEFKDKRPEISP
As to conditions: protein: recombinant; tags: N-terminal GST; dsDNA, one strand shown. The procedure, abridged: as §1

Assay [16] concerns the target T11, ELF5 (Homo sapiens, UniProt Q9UKW6-2 1-255).
T11 sequence: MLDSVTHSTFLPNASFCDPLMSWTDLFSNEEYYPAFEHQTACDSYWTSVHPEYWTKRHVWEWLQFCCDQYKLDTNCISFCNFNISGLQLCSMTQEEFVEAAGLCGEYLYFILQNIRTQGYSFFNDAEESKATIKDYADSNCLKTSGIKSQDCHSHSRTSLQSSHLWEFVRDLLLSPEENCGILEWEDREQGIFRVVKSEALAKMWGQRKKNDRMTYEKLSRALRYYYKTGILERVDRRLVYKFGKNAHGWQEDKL
The settings on record: protein: recombinant; tags: N-terminal GST; dsDNA, one strand shown. The procedure, abridged:
as §1

Assay [17] addresses T12, ETV3 (Homo sapiens, UniProt P41162-2 1-143).
T12 sequence: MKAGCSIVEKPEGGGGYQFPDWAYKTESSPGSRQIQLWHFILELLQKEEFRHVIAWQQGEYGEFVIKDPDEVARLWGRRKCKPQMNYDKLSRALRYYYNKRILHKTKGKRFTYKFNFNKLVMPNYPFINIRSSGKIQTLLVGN
As to conditions: protein: recombinant; tags: N-terminal GST; dsDNA, one strand shown. Put shortly:
as §1

Assay [18] deals with ETV6 (Homo sapiens, UniProt P41212 1-452). As to conditions: protein: recombinant; tags: N-terminal GST; dsDNA, one strand shown. The procedure, abridged:
as §1

Sequence of CRX (O43186 whole entry): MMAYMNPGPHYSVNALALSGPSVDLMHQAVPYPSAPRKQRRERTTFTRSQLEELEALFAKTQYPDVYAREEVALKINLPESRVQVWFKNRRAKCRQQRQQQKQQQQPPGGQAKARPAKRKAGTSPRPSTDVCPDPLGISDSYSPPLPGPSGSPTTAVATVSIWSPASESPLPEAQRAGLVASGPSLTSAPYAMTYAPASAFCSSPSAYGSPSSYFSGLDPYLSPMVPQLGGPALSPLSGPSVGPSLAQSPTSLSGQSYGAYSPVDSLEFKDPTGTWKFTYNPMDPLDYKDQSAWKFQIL
Sequence of ETV1 (P50549 whole entry): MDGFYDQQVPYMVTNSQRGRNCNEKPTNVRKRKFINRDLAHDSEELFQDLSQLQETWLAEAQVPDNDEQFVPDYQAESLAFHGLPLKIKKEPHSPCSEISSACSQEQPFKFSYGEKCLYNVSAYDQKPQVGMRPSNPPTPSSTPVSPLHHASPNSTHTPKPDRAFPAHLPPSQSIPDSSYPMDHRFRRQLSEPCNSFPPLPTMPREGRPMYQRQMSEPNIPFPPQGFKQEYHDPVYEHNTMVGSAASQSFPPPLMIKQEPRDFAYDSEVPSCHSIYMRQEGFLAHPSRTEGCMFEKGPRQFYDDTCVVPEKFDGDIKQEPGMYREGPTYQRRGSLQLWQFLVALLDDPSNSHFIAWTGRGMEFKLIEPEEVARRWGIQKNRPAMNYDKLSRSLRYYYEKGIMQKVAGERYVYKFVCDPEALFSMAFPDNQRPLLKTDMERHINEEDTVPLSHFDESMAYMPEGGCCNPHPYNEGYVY
Sequence of HSF1 (Q00613 whole entry): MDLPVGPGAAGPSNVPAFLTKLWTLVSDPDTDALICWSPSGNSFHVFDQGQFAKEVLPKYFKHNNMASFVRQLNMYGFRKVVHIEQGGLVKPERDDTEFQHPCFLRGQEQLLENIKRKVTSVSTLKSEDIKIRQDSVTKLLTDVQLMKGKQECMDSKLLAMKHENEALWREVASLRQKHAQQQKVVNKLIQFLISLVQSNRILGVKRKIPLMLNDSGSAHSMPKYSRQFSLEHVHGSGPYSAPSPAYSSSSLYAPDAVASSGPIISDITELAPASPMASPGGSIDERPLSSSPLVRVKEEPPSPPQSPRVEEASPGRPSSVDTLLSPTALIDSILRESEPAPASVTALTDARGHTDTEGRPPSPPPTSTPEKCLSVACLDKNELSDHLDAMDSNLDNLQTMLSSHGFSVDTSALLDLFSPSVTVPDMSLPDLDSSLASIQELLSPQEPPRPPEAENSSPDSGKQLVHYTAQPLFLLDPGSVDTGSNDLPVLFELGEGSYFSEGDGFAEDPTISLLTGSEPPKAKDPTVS
Sequence of ETV5 (P41161 whole entry): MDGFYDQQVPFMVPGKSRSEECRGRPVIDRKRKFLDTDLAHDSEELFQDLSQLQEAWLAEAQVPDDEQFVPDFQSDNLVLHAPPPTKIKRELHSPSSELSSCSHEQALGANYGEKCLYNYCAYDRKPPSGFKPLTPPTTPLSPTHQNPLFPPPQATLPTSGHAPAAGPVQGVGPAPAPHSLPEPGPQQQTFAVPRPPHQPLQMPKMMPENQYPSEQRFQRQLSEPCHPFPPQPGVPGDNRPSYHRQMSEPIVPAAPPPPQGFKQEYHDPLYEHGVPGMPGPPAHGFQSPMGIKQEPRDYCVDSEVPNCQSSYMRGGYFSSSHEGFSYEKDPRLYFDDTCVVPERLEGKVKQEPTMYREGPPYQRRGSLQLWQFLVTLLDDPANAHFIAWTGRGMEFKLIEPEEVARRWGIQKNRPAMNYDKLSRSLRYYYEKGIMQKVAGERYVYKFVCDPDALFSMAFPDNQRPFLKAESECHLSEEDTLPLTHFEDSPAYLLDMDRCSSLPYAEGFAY
Sequence of ETV6 (P41212 whole entry): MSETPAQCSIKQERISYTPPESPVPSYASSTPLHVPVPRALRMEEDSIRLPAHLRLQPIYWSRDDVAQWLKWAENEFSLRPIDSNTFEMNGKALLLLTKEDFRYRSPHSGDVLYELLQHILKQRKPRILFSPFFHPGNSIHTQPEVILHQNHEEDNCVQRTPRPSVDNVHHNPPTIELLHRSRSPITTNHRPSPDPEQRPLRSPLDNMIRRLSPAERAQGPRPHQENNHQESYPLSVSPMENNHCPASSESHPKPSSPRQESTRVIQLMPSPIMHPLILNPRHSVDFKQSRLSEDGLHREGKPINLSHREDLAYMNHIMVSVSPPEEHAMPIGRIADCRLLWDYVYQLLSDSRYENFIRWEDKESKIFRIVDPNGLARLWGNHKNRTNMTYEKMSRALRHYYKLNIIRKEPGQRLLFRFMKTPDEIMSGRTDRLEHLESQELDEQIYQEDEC
Sequence of ELF4 (Q99607 whole entry): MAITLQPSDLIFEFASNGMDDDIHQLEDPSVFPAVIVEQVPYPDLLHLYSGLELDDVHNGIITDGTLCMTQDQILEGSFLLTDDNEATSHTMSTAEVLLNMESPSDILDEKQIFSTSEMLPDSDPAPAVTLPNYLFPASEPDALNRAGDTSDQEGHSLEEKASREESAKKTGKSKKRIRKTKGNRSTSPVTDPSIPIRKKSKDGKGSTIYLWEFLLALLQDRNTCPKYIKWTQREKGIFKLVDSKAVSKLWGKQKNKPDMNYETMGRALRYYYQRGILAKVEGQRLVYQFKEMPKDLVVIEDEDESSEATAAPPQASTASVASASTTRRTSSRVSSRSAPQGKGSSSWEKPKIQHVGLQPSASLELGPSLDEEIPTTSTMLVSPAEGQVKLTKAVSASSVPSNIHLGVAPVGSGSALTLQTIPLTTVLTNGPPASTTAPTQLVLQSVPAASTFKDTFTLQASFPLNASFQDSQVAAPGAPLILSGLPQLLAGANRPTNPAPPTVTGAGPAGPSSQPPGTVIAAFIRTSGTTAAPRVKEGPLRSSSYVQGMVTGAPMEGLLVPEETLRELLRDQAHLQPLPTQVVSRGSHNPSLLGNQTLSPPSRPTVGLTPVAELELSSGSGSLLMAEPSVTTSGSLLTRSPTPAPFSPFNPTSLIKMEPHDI

For the sequence TCACGT, the binding signal is 1.19 fold enrichment (6-mer frequency, TF over GST control) in [1]; 1.24 fold enrichment (6-mer frequency, TF over GST control) in assay [2]; 1.13 fold enrichment (6-mer frequency, TF over GST control) in [3]; 1.19 fold enrichment (6-mer frequency, TF over GST control) in [4]; 1.23 fold enrichment (6-mer frequency, TF over GST control) in [5]; 1.27 fold enrichment (6-mer frequency, TF over GST control) in assay [6]. Besides, the binding signal in [7] was 1.02 fold enrichment (6-mer frequency, TF over GST control); in assay [8], 1.01 fold enrichment (6-mer frequency, TF over GST control); in [9], 1.15 fold enrichment (6-mer frequency, TF over GST control); in assay [10], 1.26 fold enrichment (6-mer frequency, TF over GST control); in assay [11], 1.28 fold enrichment (6-mer frequency, TF over GST control); in assay [12], 1.22 fold enrichment (6-mer frequency, TF over GST control). Also, the binding signal is 1.2 fold enrichment (6-mer frequency, TF over GST control) in assay [13]; 1.15 fold enrichment (6-mer frequency, TF over GST control) in assay [14]; 1.22 fold enrichment (6-mer frequency, TF over GST control) in [15]; 1.19 fold enrichment (6-mer frequency, TF over GST control) in assay [16]; 1.19 fold enrichment (6-mer frequency, TF over GST control) in assay [17]; 1.24 fold enrichment (6-mer frequency, TF over GST control) in assay [18].

Source of the values: article PMC7862700, “An all-to-all approach to the identification of sequence-specific readers for epigenetic DNA modifications on cytosine”.
